Consider 40 compounds from the supplement of paper PMC4954754.

± gives the uncertainty stated by the source.

The subject of this test is HEK293T-Rex XBP1-RLuc. The test can be described thus: XBP1-RLuc splicing reporter activation, triplicate, relative to 500 nM thapsigargin (% of thapsigargin); higher = stronger IRE1/XBP1s reporter activation. The following applies: 6.8 µM; 18 h; screen: confirmation. The procedure: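 HEK293T-Rex cells stably expressing the ERSE-firefly luciferase (BiP promoter, ATF6-preferring) or XBP1-splicing Renilla luciferase (IRE1/XBP1s) reporter, 1536-well plates, compound at 6.8 µM for 18 hr at 37 °C; luminescence read […] and expressed as % activation = 100*(compound - median DMSO)/(median 500 nM thapsigargin - median DMSO). Primary screen was single-pass; confirmation screen in triplicate (mean ± SD).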
For `Cc1ccc(O)c(NC(=O)CSc2n[nH]c(C)c2[N+](=O)[O-])c1`, the “XBP1-RLuc splicing reporter activation” value was 16.6 ± 2.4.
`CCCCCC(=O)Nc1ccc(C(=O)Nc2ccccc2O)cc1`: the “XBP1-RLuc splicing reporter activation” value was 9.29 ± 0.42.
For `COc1cccc(/C=N/NC(=O)c2ccc(NC(=O)c3ccc(C)cc3)cc2)c1O`, the “XBP1-RLuc splicing reporter activation” value came out at 86.3 ± 12.
For `O=c1[nH]c(/C=C2\C=Nc3ccccc32)c(O)n1-c1ccc(Cl)cc1`, the “XBP1-RLuc splicing reporter activation” value amounted to 43.1 ± 3.6.
For `O=c1[nH]c(COc2ccccc2)nc2sc3c(c12)CCCC3`, the “XBP1-RLuc splicing reporter activation” value was 4.82 ± 0.69.
Take `N#C/C(=C\c1ccc(O)c(O)c1)C(=O)Nc1ccccc1`: the “XBP1-RLuc splicing reporter activation” value was 13.3 ± 0.68.
For `Nc1ccc2nc(/C=C/c3ccccc3)[nH]c2c1` the value was 13.7 ± 0.35; for `CCCNc1ccnc(N2CCc3ccccc3C2)n1`, -1.35 ± 0.17; for `Nc1ccccc1NC(=O)c1ccc(C(F)(F)F)cc1`, 11.1 ± 2.7.
For `N#Cc1c(NC(=O)c2ccc(Br)cc2)sc2c1CCCC2` the value was 1.92 ± 0.76; for `CCOc1cc(C2C(C(=O)OC3CCCCC3)=C(C)NC3=C2C(=O)CC(c2ccc(OC)cc2)C3)cc(Br)c1O` (stereo not given), 18.5 ± 2.8.
For `CN(C)c1ccc(-c2nc3ccc(N)cc3[nH]2)cc1`, the “XBP1-RLuc splicing reporter activation” value was found to be 13.4 ± 0.35.
Turning to `O=[N+]([O-])c1ccc2nc(/C=C/c3ccccc3)[nH]c2c1`, the “XBP1-RLuc splicing reporter activation” value worked out at 1.8 ± 0.81.
Consider `CCOc1ccc(NC(=O)c2ccc3c(c2)OCO3)c([N+](=O)[O-])c1`, for which the “XBP1-RLuc splicing reporter activation” value was -0.432 ± 2.4.
Turning to `COc1ccc(/C=C(\C#N)c2nc(-c3ccco3)cs2)cc1O`, the “XBP1-RLuc splicing reporter activation” value turned out to be 4.32 ± 0.33.
For the compound `Nc1nc(Nc2ccc(Cl)cc2)nc2ccccc12`, the “XBP1-RLuc splicing reporter activation” value was determined as 8.65 ± 0.74.
As to `Nc1ccc2nc(/C=C/c3ccco3)[nH]c2c1`, the “XBP1-RLuc splicing reporter activation” value is 17.8 ± 0.14.
With `COc1ccc(/C=N/c2sc3c(c2C(N)=O)CCCC3)cc1`, the “XBP1-RLuc splicing reporter activation” value is 2.45 ± 0.41.
To `COc1ccc(NC(=O)/C(Cl)=C\c2ccccc2)cc1` belongs -0.467 ± 2.4.
Take `N/C(=N\N=C\c1ccc(O)c(O)c1)c1nonc1N`: the “XBP1-RLuc splicing reporter activation” value came to 19.5 ± 0.38.
For the compound `OCCNc1nc(Nc2ccc(Cl)c(Cl)c2)nc2ccccc12`, the “XBP1-RLuc splicing reporter activation” value is 42.7 ± 1.8.
Turning to `Cc1ccc2nc(/C(C#N)=C/c3ccc(O)c(O)c3)[nH]c2c1`, the “XBP1-RLuc splicing reporter activation” value was determined as 16.5 ± 0.47.
Turning to `O=c1cc(-c2ccc(O)c(O)c2)oc2ccccc12`, the “XBP1-RLuc splicing reporter activation” value is 20.6 ± 1.5.
For `COc1ccc(/C=C2\SC(=O)NC2=Nc2ccc(C)cc2)c(OC)c1` the value was 6.33 ± 0.42; for `COc1cccc(/C=N/NC(=O)c2n[nH]c3c2CCCC3)c1`, 2.73 ± 0.56.
As for `CCn1c(/C(C#N)=C/c2ccc(OC)cc2)nc2ccccc21`, the “XBP1-RLuc splicing reporter activation” value is -0.629 ± 1.8.
As for `C/C(=N\NC(=O)c1n[nH]c2c1CCCC2)c1ccc(Br)cc1`, the “XBP1-RLuc splicing reporter activation” value came out at 2.87 ± 0.99.
To `Cc1ccc(O)c(-c2cc(-c3ccc(F)cc3)n[nH]2)c1` belongs 3.17 ± 2.6; to `O=C(N/N=C/c1ccc(O)c(O)c1)c1cccc(Cl)c1`, 6.18 ± 0.63; to `C=CCNC(=O)c1cc(-c2ccccc2)on1`, 5.5 ± 0.76.
For the compound `O=[N+]([O-])c1ccccc1NC(=S)N/N=C/c1ccc(O)c(O)c1`, the “XBP1-RLuc splicing reporter activation” value turned out to be 8.61 ± 0.81.
With `CC(=O)Oc1ccc(C(=O)OCc2ccc(Cl)cc2)cc1OC(C)=O`, the “XBP1-RLuc splicing reporter activation” value came to 12.3 ± 2.2.
Regarding `Cc1cc(C)nc(Nc2nc(-c3ccc(O)c(O)c3)cs2)n1`, the “XBP1-RLuc splicing reporter activation” value was 13.9 ± 9.7.
Consider `COc1cn(-c2ccc(F)cc2)nc1C(=O)Nc1ccccc1SC`, for which the “XBP1-RLuc splicing reporter activation” value is 15.5 ± 1.8.
To `COc1cccc(-c2cc(C(=O)Nc3cc(C)ccc3O)on2)c1` belongs 12.2 ± 1.9.
In the case of `Nc1nc(Nc2ccccc2)cc(-c2ccccc2)n1`, the “XBP1-RLuc splicing reporter activation” value worked out at 1.44 ± 0.87.
To `Cc1ccc2nc(/C(C#N)=C/c3ccc(O)cc3)[nH]c2c1` belongs 13.8 ± 1.6.
`CC(=O)Oc1ccc2cc(NC(=O)c3ccc(C)cc3)c(=O)oc2c1`: the “XBP1-RLuc splicing reporter activation” value stood at 12.1 ± 1.8.
Regarding `Oc1ccc(-c2csc(-c3ccccc3)n2)cc1O`, the “XBP1-RLuc splicing reporter activation” value is 31.3 ± 3.1.
In the case of `COc1ccc(/C=C(\C#N)c2nc3ccccc3n2C)cc1`, the “XBP1-RLuc splicing reporter activation” value is -0.499 ± 0.016.
